# From PubChem BioAssay AID1159580 (chemical genetic matrix, 2015)
# Where “and” joins values, the source holds several entries; their conditions need not be identical. Identical values can stand only once. Screen size: about 5,500 compounds; about 2,000 (36%) were called active. Inconclusive results (about 18%) are left out. No stated cut-off is given here; in the data, active means normalized growth mostly below about 0.91 (no sharp cut-off); inconclusive means no clear call, values can overlap the other calls; inactive means mostly above about 0.92. Some of the results follow.
# Experiment: chemical genetic growth profiling, strain panel (AID 1159580);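 further: tested at 20 µM; growth read once vehicle control cultures reached saturation at 30 °C; 1 = growth at the plate median or of vehicle wells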
# Conditions: S. cerevisiae deletion strains, growth OD
smiles,measurement,setting,value
COc1cc(OC)c2c(=O)c(O)c(-c3ccc(OC)c(OC)c3)oc2c1,normalized growth,"locus YAL021C, strain ccr4, stronger effect = lower value",0.741 (active)
same,normalized growth,"locus YAL026C, strain drs2, stronger effect = lower value",0.852 (active)
same,normalized growth,"locus YAL030W, strain snc1, stronger effect = lower value",0.904 (active)
same,normalized growth,"locus YBL061C, strain skt5, stronger effect = lower value",0.901 (active)
same,normalized growth,"locus YBR009C, strain hhf1, stronger effect = lower value",0.903 (active)
same,normalized growth,"locus YBR021W, strain FUR4, stronger effect = lower value",0.922 (inactive)
same,normalized growth,"locus YBR023C, strain chs3, stronger effect = lower value",0.827 (active)
same,normalized growth,"locus YBR171W, strain sec66, stronger effect = lower value",0.942 (inactive)
same,normalized growth,"locus YBR229C, strain ROT2, stronger effect = lower value",0.648 (active)
same,normalized growth,"locus YBR231C, strain swc5, stronger effect = lower value",0.77 (active)
same,normalized growth,"locus YBR279W, strain paf1, stronger effect = lower value",0.913 (active)
same,normalized growth,"locus YCL011C, strain gbp2, stronger effect = lower value",0.916 (inactive)
same,normalized growth,"locus YCL016C, strain dcc1, stronger effect = lower value",0.934 (inactive)
same,normalized growth,"locus YCL029C, strain bik1, stronger effect = lower value",0.768 (active)
same,normalized growth,"locus YCL069W, strain vba3, stronger effect = lower value",0.973 (inactive)
same,normalized growth,"locus YCR088W, strain abp1, stronger effect = lower value",0.958 (inactive)
same,normalized growth,"locus YDL005C, strain med2, stronger effect = lower value",0.982 (inactive)
same,normalized growth,"locus YDL035C, strain GPR1, stronger effect = lower value",0.31 (active)
same,normalized growth,"locus YDL040C, strain nat1, stronger effect = lower value",0.978 (inactive)
same,normalized growth,"locus YDL074C, strain BRE1, stronger effect = lower value",0.402 (active)
same,normalized growth,"locus YDL101C, strain DUN1, stronger effect = lower value",0.396 (active)
same,normalized growth,"locus YDL134C, strain PPH21, stronger effect = lower value",0.369 (active)
same,normalized growth,"locus YDL185W, strain tfp1, stronger effect = lower value",0.94 (inactive)
same,normalized growth,"locus YDL192W, strain arf1, stronger effect = lower value",0.719 (active)
same,normalized growth,"locus YDR001C, strain nth1, stronger effect = lower value",0.964 (inactive)
same,normalized growth,"locus YDR069C, strain doa4, stronger effect = lower value",0.496 (active)
same,normalized growth,"locus YDR101C, strain arx1, stronger effect = lower value",0.811 (active)
same,normalized growth,"locus YDR137W, strain rgp1, stronger effect = lower value",0.904 (inactive)
same,normalized growth,"locus YDR159W, strain sac3, stronger effect = lower value",0.992 (inactive)
same,normalized growth,"locus YDR162C, strain NBP2, stronger effect = lower value",0.132 (active)
same,normalized growth,"locus YDR195W, strain ref2",0.984 (inactive)
same,normalized growth,"locus YDR297W, strain sur2, stronger effect = lower value",0.841 (active)
same,normalized growth,"locus YDR318W, strain mcm21, stronger effect = lower value",0.788 (active)
same,normalized growth,"locus YDR334W, strain swr1, stronger effect = lower value",0.856 (active)
same,normalized growth,"locus YDR335W, strain msn5, stronger effect = lower value",0.878 (active)
same,normalized growth,"locus YDR388W, stronger effect = lower value",0.844 (active)
same,normalized growth,"locus YDR392W, strain spt3, stronger effect = lower value",0.943 (inactive)
same,normalized growth,"locus YDR502C, strain sam2, stronger effect = lower value",0.667 (active)
same,normalized growth,"locus YEL003W, strain gim4, stronger effect = lower value",0.876 (active)
same,normalized growth,"locus YEL037C, strain rad23, stronger effect = lower value",0.926 (inactive)
same,normalized growth,"locus YEL061C, strain CIN8 (second series), stronger effect = lower value",0.98 (inactive)
same,normalized growth,"locus YER015W, strain faa2, stronger effect = lower value",0.82 (active)
same,normalized growth,"locus YER016W, strain bim1, stronger effect = lower value",0.942 (inactive)
same,normalized growth,"locus YER110C, stronger effect = lower value",1.02 (inactive)
same,normalized growth,"locus YER111C, strain swi4, stronger effect = lower value",0.835 (active)
same,normalized growth,"locus YER155C, strain BEM2 (second series), stronger effect = lower value",0.936 (inactive)
same,normalized growth,"locus YER155C, strain BEM2, stronger effect = lower value",0.664 (active)
same,normalized growth,"locus YER167W, strain BCK2, stronger effect = lower value",0.631 (active)
same,normalized growth,"locus YFR010W, strain ubp6, stronger effect = lower value",0.852 (active)
same,normalized growth,"locus YGL078C, strain dbp3, stronger effect = lower value",0.978 (inactive)
same,normalized growth,"locus YGL167C, strain pmr1, stronger effect = lower value",0.938 (inactive)
same,normalized growth,"locus YGL173C, strain kem1, stronger effect = lower value",0.78 (active)
same,normalized growth,"locus YGL227W, strain vid30, stronger effect = lower value",0.986 (inactive)
same,normalized growth,"locus YGL240W, strain doc1, stronger effect = lower value",0.993 (inactive)
same,normalized growth,"locus YGL248W, strain PDE1, stronger effect = lower value",0.46 (active)
same,normalized growth,"locus YGL253W, strain hxk2, stronger effect = lower value",0.889 (active)
same,normalized growth,"locus YGR078C, strain PAC10, stronger effect = lower value",0.591 (active)
same,normalized growth,"locus YGR135W, strain pre9, stronger effect = lower value",0.689 (active)
same,normalized growth,"locus YGR252W, strain gcn5, stronger effect = lower value",0.85 (inactive)
same,normalized growth,"locus YHR013C, strain ard1, stronger effect = lower value",0.868 (inactive)
same,normalized growth,"locus YHR027C, strain rpn1, stronger effect = lower value",0.695 (active)
same,normalized growth,"locus YHR030C, strain SLT2, stronger effect = lower value",0.971 (inactive)
same,normalized growth,"locus YHR079C, strain IRE1 (second series), stronger effect = lower value",0.77 (active)
same,normalized growth,"locus YHR079C, strain IRE1, stronger effect = lower value",0.996 (inactive)
same,normalized growth,"locus YHR094C, strain hxt1, stronger effect = lower value",0.864 (active)
same,normalized growth,"locus YHR129C, strain ARP1, stronger effect = lower value",0.589 (active)
same,normalized growth,"locus YHR142W, strain chs7, stronger effect = lower value",0.82 (active)
same,normalized growth,"locus YHR200W, strain rpn10, stronger effect = lower value",0.784 (active)
same,normalized growth,"locus YIL066C, strain RNR3, stronger effect = lower value",0.46 (active)
same,normalized growth,"locus YIL073C, strain SPO22, stronger effect = lower value",0.163 (active)
same,normalized growth,"locus YIL125W, strain kgd1, stronger effect = lower value",0.916 (active)
same,normalized growth,"locus YIR030C, strain dcg1, stronger effect = lower value",0.873 (active)
same,normalized growth,"locus YJL092W, strain hpr5, stronger effect = lower value",0.959 (inactive)
same,normalized growth,"locus YJL095W, strain BCK1 (second series), stronger effect = lower value",0.921 (active)
same,normalized growth,"locus YJL095W, strain BCK1, stronger effect = lower value",0.264 (active) and 0.97 (inactive)
same,normalized growth,"locus YJL115W, strain asf1, stronger effect = lower value",0.973 (inactive)
same,normalized growth,"locus YJL129C, strain trk1, stronger effect = lower value",1.01 (inactive)
same,normalized growth,"locus YJL134W, strain LCB3, stronger effect = lower value",0.608 (active)
same,normalized growth,"locus YJL154C, strain vps35, stronger effect = lower value",0.968 (inactive)
same,normalized growth,"locus YJL164C, strain tpk1, stronger effect = lower value",0.758 (active)
same,normalized growth,"locus YJL166W, strain qcr8, stronger effect = lower value",0.934 (inactive)
same,normalized growth,"locus YJL168C, strain set2, stronger effect = lower value",0.929 (active)
same,normalized growth,"locus YJL187C, strain SWE1 (second series), stronger effect = lower value",0.17 (active)
same,normalized growth,"locus YJR043C, strain POL32, stronger effect = lower value",0.238 (active)
same,normalized growth,"locus YJR066W, strain TOR1, stronger effect = lower value",0.943 (inactive)
